HCMV antiviral = blocks human cytomegalovirus replication. activity change, negative = inhibition, % at 57.5 µM. HFF cells, HCMV-luciferase reporter, 72 h; active compounds read low. 410,000 tested, 4.5% active; in the data active = activity change below about -60%; inconclusive = no clear call, values can overlap the other calls; inactive = above about -39%
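Steps: HFFs plated, 16 h 37C; compounds added; HCMV-luciferase added to MOI 1 PFU/cell; 72 h 37C; OneGlo reagent, 5 min room temperature; luminescence read, normalized to controls.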
Pf growth 48h = inhibits P. falciparum growth in the first generation, 48 h; P. falciparum luciferase growth in erythrocytes, 48 h; Potency, µM (highest dose often 28.7 µM), most hits filed as inhibitors; 310,000 tested, 5.9% active; AID 504832
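Parasite viability was followed by luminescence of a genomically integrated firefly luciferase. Cultures held 0.1% parasitemia at 2% hematocrit (final), incubated under 5% CO2 at 37 C.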
MARV entry inh = Marburg virus entry inhibition; Marburg virus pseudotyped entry inhibition, cell reporter; Potency, µM (top dose mostly 37.8 µM), most hits filed as inhibitors; 300,000 tested, 1.8% active; AID 540276; calls by dose curve; tested in HEK293 cells
HCV inhibitor = blocks hepatitis C virus; Huh7.5.1 HCVcc-Cre infection, luciferase reporter, 44 h; Potency, µM (series often up to 41.8 µM), actives largely listed as inhibitors; 340,000 tested, 3.4% active; AID 651820
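Cells seeded at 1,000/well and cultured 4 h, then compounds added followed by HCVcc-Cre virus (~0.5 moi). After 44 h further culture, luciferase substrate was added, plates held 15 min at room temperature, and luminescence read for 15 sec.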
Pf growth 96h = inhibits malaria parasite growth, 96 h. P. falciparum luciferase reporter growth, 96 h. Potency, µM (doses to about 28.7 µM), usual class: inhibitors. 320,000 tested, 6.9% active. AID 504834
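Two-generation exposure (96 h) targets delayed-death phenotype. Reporter parasites carrying integrated firefly luciferase, in red cells at 2% hematocrit and 0.05% parasitemia final, kept at 37 C, 5% CO2; luminescence loss indicates inhibition.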
LASV entry inh = Lassa virus entry inhibition; 300,000 tested, 1.2% active; Potency, µM (doses to about 37.9 µM), usual class: inhibitors; AID 540256; Lassa virus pseudotype entry inhibition, cell reporter; calls by dose curve; tested in HEK293 cells; note: nearly all actives have a fitted effect of over 50% in size
Numbers stand for hits; – = inactive; ? = inconclusive; · = no result shown; ! = not confirmed by another sample. Hits are enriched below; roughly 14% of the tested compounds scored in any of these assays. Unless noted, calls come from the whole dose curve; as a rule, active = well fitted inhibition curve with a large enough effect; inconclusive = small, poorly fitted or top-dose-only effect, or another doubt; inactive = no such curve, though single readings can be large or run the other way.

SMILES | HCMV antiviral | Pf growth 48h | MARV entry inh | HCV inhibitor | Pf growth 96h | LASV entry inh
Cc1ccc(C)c(CN2CCC(CNC(=O)Nc3ccc(Br)cc3F)CC2)c1 | -79! | 13µM | 4.5µM | ? | – | ?
CC(C)COC(=O)N(C)C[C@H]1OCc2cnnn2CCCC(=O)N([C@H](C)CO)C[C@H]1C | – | · | · | · | · | ·
COc1ccc(CCC(=O)OCC(=O)N(CC(C)C)c2c(N)n(Cc3ccccc3)c(=O)[nH]c2=O)cc1 | – | – | ? | – | – | ?
O=C(N/N=C\c1c(O)ccc2ccccc12)c1ccc(Cn2cccn2)o1 | -99 | ? | 5.8µM | ? | ? | 13µM
COc1ccc(C2=NN(CC(=O)NCCc3ccc(OC)c(OC)c3)C(=O)CC2)cc1 | – | · | · | · | · | –
COc1cccc(-c2oc3c(c2C#CC2(N)CCCCC2)C(O)CCC3)c1 (stereo not drawn) | – | · | · | · | · | ·
CCCCn1c(SCc2ccc(C(=O)OC)o2)nc2cc(S(N)(=O)=O)ccc21 | – | ? | – | 2.5µM | – | ?
CCCCn1nc2cc(C(=O)NC3CCc4ccccc43)ccc2c1OCC (stereo not drawn) | – | ? | · | ? | 8.3µM | ·
CC(C)(C)Nc1oc(-c2ccccc2)nc1-c1cccc2ccccc12 | · | · | – | · | · | ·
CC1CCc2nc3ccccc3c(C(=O)OCC(=O)N3CCc4ccccc43)c2C1 (stereo not drawn) | – | 8.28µM | ? | ? | ? | ?
O=C(NC1=C(Nc2ccc(Cl)cc2)C(=O)c2ccccc2C1=O)c1ccccc1 | -65 | 0.13µM | ? | ? | 0.1µM | ?
O=c1oc2ccccc2c2c1C(O)CO2 (stereo not drawn) | – | – | · | – | ? | ·
Cc1ccc(-n2nc3c(c2NC(=O)c2cccs2)CS(=O)(=O)C3)c(C)c1 | ? | – | · | – | 0.59µM | ·
O=C(COc1ccc(F)cc1)NC1CC(=O)N(c2ccc3c(c2)OCCO3)C1 (stereo not drawn) | -107.7 | · | · | · | · | –
COC(=O)[C@@H]1[C@@H](c2cccc(C(F)(F)F)c2)NC(=O)N(Cc2ccccc2)[C@@H]1C | · | · | – | · | · | ·
CCC[C@H](/C=C/C(=O)OC(C)(C)C)NC(=O)C(F)(F)F | – | · | · | · | · | ·
COC(=O)Nc1nc(-c2ccccc2)c(C(=O)c2ccccc2)s1 | ? | – | ? | ? | · | 3.16µM
COc1ccc(S(=O)(=O)N(CC(=O)NCC2CCCO2)Cc2ccccc2)cc1C (stereo not drawn) | -90 | – | – | – | – | ?
Cc1ccc(CNC(=O)c2ccc(NC3=NC4CS(=O)(=O)CC4S3)cc2)cc1 (stereo not drawn) | -68 | – | · | – | – | ·
CCNC(=O)Cc1ccc(S(=O)(=O)N2CCOCC2)s1 | – | ? | · | – | – | ·
CCCCOC(=O)c1ccc(NC(=O)c2c(Cl)ccc(Cl)c2OC)cc1 | – | – | ? | ? | 5.2µM | ?
COc1cc(C2CC(=O)N(Cc3cccc(F)c3)c3ccccc3S2)cc(OC)c1OC (stereo not drawn) | -95 | · | – | · | · | ·
COc1ccccc1C(O)(C(=O)NNc1ccccc1C)c1ccccc1OC | – | ? | – | – | 6.6µM | –
CCOC(=O)CC1(CC)Oc2ccccc2N1S(=O)(=O)c1ccc(C)cc1 (stereo not drawn) | – | · | · | · | · | ·
C=CCn1c2ccccc2c(=O)c2cc(C#CC[C@@H](C)O)ccc21 | – | – | · | 13µM | ? | ·
SMILES | HCMV antiviral | Pf growth 48h | MARV entry inh | HCV inhibitor | Pf growth 96h | LASV entry inh
CCCCOCC1CN(CCCC)S(=O)(=O)c2c(Oc3ccc(C)cc3)cccc2O1 (stereo not drawn) | – | · | · | · | · | ?
CCOC(=O)C1=C(N)n2c(s/c(=C/c3ccco3)c2=O)=C(C(=O)OC)C1c1ccco1 (stereo not drawn) | – | 13µM | ? | – | ? | ?
COc1cc(CNC2CCCC2)cc(Cl)c1OCc1ccccc1F | ? | · | ? | 10µM | ? | ?
O=C1NC(c2cn(-c3ccccc3)nc2-c2cccs2)C(C(=O)c2cccnc2)C(O)(C(F)(F)F)N1 (stereo not drawn) | – | · | – | – | 13µM | –
COC(=O)[C@H]1[C@H](CO)[C@H]2Cn3c(cccc3=O)[C@@H]1N2C(=O)c1ccccn1 | – | · | · | · | · | ·
Cc1nc(SC(C)C(=O)Nc2ccccc2Cl)cc(-c2ccccc2)n1 (stereo not drawn) | -70.2 | · | ? | · | · | ?
Cc1ccc(N(CC(=O)N2CCCC2)S(C)(=O)=O)cc1C | – | – | – | – | 7.38µM | –
COc1ccc(Nc2cc3[nH]c(-c4cccc(C(F)(F)F)c4)cc3cn2)cc1 | – | · | · | · | · | ·
COc1cccc(C(=O)Nc2ccc(NC(=O)c3ccc(C(C)(C)C)cc3)cc2)c1 | -97 | · | · | · | · | –
O=S(=O)(c1ccccc1)c1nc(-c2ccccc2Cl)oc1N1CCCCCC1 | – | · | – | · | · | –
CC(C)NC(=O)c1ccc2c(c1)N(Cc1cccc(Cl)c1)C(=O)c1ccccc1S2=O (stereo not drawn) | ? | · | · | · | · | –
O=S(=O)(Cc1ccccc1)CS(=O)(=O)Cc1ccccc1 | – | · | – | – | · | –

Source: PubChem
